Measured values taken from the supplement of paper PMC4371806.
Over roughly 2,300 compounds, “plate-normalized OD600 growth (mean of duplicates)” has its median near 0.29; the lowest 2% begin near 0.22. This excerpt belongs to a sample that is enriched for the lowest values.

System: Escherichia coli BW25113
Assay: plate-normalized OD600 growth (mean of duplicates) (OD600 (normalized)); higher = more growth (less inhibition)
Settings: 10 µM
Description: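 E. coli BW25113 in LB (100 µl, 96-well, no shaking) was exposed to 10 µM of each compound from a ~30,000-member library and grown at 37°C for 24 h or 15°C for 48 h, in duplicate. Growth was read as OD600 and the duplicate ODs were normalized across screening plates to correct plate-to-plate variation. Hits were >3σ below the mean OD600 at 15°C and <2σ below the mean at 37°C.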

| SMILES | plate-normalized OD600 growth (temperature: 15°C, 48 h) | plate-normalized OD600 growth (temperature: 37°C, 24 h) |
| --- | --- | --- |
| O=S(=O)(c1cc(Br)c(Br)s1)N1CCCCC1 | 0.262 | 0.63 |
| O=C1/C(=C\c2ccc(Cl)cc2Cl)N=C(c2ccccc2)N1C1CC1 | 0.241 | 0.577 |
| Cc1ccc(S(=O)(=O)N=C(Nc2ccc(O)c(Cl)c2)c2ccccc2)cc1 | 0.232 | 0.618 |
| NC(N)=Nc1nc(-c2cc(Cl)sc2Cl)cs1 | 0.242 | 0.607 |
| COc1ccc(C2SCC(=O)N2CCN2CCCCC2)cc1 (stereo not drawn) | 0.238 | 0.618 |
| Nc1[nH]c(=O)c(CO)c(N)c1S(=O)(=O)c1ccccc1 | 0.211 | 0.632 |
| O=c1[nH]c(-c2cn[nH]c2-c2ccc(F)cc2)nc2sc3c(c12)CCCC3 | 0.237 | 0.637 |
| CCN1CCN(CCC(=O)Nc2ccccc2)CC1 | 0.228 | 0.624 |
| O=C(CC1CCC1)Nc1cc(Cl)ccc1Cl | 0.256 | 0.619 |
| Cc1cc(C)c2nc3s/c(=C\c4ccccc4C(F)(F)F)c(=O)n3c2c1 | 0.249 | 0.593 |
| CC(C)(C)n1ncc(N/N=C/c2ccc(Cl)cc2)c(Cl)c1=O | 0.238 | 0.605 |
| CC(C)(C)OC(=O)NC(Cc1ccc(OCc2ccccc2)cc1)C(=O)O (stereo not drawn) | 0.26 | 0.615 |
| c1ccc(OCCOc2ccccn2)nc1 | 0.25 | 0.612 |
| Cc1onc(-c2ccccc2Cl)c1C(=O)Nc1ccc(S(=O)(=O)Nc2nccs2)cc1 | 0.246 | 0.614 |
| CCN(CC)c1ccc(NC(=O)c2c(F)cccc2F)c(N(CC)CC)n1 | 0.235 | 0.602 |
| Cc1cc(/C=N/NC(=O)c2cc3ccccc3o2)c(C)n1-c1ccc(C23CC4CC(CC(C4)C2)C3)cc1 | 0.244 | 0.607 |
| N=c1c(S(=O)(=O)c2ccccc2)c(N)c(CO)c2sc3ccccc3n12 | 0.236 | 0.601 |
| COCc1cc(C)nc2sc(C(=O)OC)c(N)c12 | 0.243 | 0.626 |
| Cc1ccccc1OCC(=O)Nc1cccc(N2C(=O)c3ccccc3C2=O)c1 | 0.235 | 0.661 |
| Cc1cc2c(cc1C)CN(c1ccc(C(=O)N/N=C/c3ccccc3O)cc1)C2 | 0.25 | 0.63 |
| O=C(c1ccco1)N1CCC(c2ccccc2)C1 (stereo not drawn) | 0.201 | 0.642 |
| Cc1cccc(NC(=O)COc2ccccc2C(=O)NCCNc2ccc([N+](=O)[O-])cc2)c1 | 0.209 | 0.656 |
| O=C(O)c1cccc(N=Cc2ccc(OCc3ccc(F)cc3)cc2)c1 | 0.225 | 0.684 |
| O=c1[nH]c2cccnc2[nH]c1=O | 0.233 | 0.617 |
| O=C(CC(=O)Nc1cccc(Cl)c1)N/N=C\c1ccccc1 | 0.246 | 0.616 |

| SMILES | plate-normalized OD600 growth (temperature: 15°C, 48 h) | plate-normalized OD600 growth (temperature: 37°C, 24 h) |
| --- | --- | --- |
| C=CCn1c(Sc2ncc([N+](=O)[O-])s2)n[nH]c1=O | 0.181 | 0.588 |
| O=C(O)c1cccc(S(=O)(=O)Nc2ccc(Cl)cc2)c1 | 0.257 | 0.625 |
| COC(=O)CN1C(=O)C2(C(C#N)=C(N)Oc3n[nH]c(C)c32)c2ccccc21 (stereo not drawn) | 0.207 | 0.65 |
| Cc1cc(=O)oc2n[nH]c(-c3ccccc3)c12 | 0.258 | 0.64 |
| NC(N)=NC(N)=Nc1ccccc1C(F)(F)F | 0.243 | 0.604 |
| CCOC(=O)c1ccc(-c2ccc(/C=C(\C#N)C(=O)NC3CCCCC3)o2)cc1 | 0.241 | 0.604 |
| COc1ccc(-c2cc(C(F)(F)F)n3nc(C(=O)NC(C)(C)C)c(Cl)c3n2)cc1OC | 0.245 | 0.619 |
| COc1cc(NC(=O)CCN2CCC(C)CC2)cc(OC)c1 | 0.217 | 0.647 |
| Cc1cc(N2CCCC2)ccc1/C=N/n1cnnc1 | 0.259 | 0.687 |
| COc1ccc(C(=O)NCC(=O)N/N=C(\C)c2cccc(N)c2)cc1OC | 0.249 | 0.633 |
| CC(C(=O)O)C(=O)c1cc(Cl)c(Cl)cc1Cl (stereo not drawn) | 0.215 | 0.63 |
| Cc1ccc(C(=O)c2sc3nc(-c4cccs4)cc(C(F)(F)F)c3c2N)cc1 | 0.239 | 0.623 |
| CCC/C=N/NC(=O)c1ccc(N2CCCC2=O)cc1 | 0.26 | 0.647 |
| O=C(N/N=C/c1ccc(OC(=O)c2cccc(F)c2)cc1)C1=NNC(c2ccccc2)(c2ccccc2)C1 | 0.267 | 0.624 |
| NS(=O)(=O)c1ccc(CCn2c(-c3ccc(S(=O)(=O)N4CCCC4)cc3)csc2=Nc2cccc(C(F)(F)F)c2)cc1 | 0.257 | 0.65 |
| COc1ccc(/C=N/Nc2nnnn2-c2cccc3ccccc23)cc1OC | 0.253 | 0.627 |
| NC1=Nc2nc(Nc3ccccc3)sc2/C(=C/c2ccc(O)cc2)N1 | 0.248 | 0.628 |
| N#CC1=C(N)Oc2n[nH]c(-c3cccs3)c2C12C(=O)Nc1ccc([N+](=O)[O-])cc12 (stereo not drawn) | 0.265 | 0.618 |
| COC(=O)C1=NN(c2ccccc2Cl)C2(S1)c1ccccc1C(C)=NN2c1ccccc1 (stereo not drawn) | 0.234 | 0.641 |
| O=C(/C=C/c1cccs1)C(C(=O)c1ccccc1)=C1SCCCCS1 | 0.244 | 0.615 |
| CCN(CC)c1ccc(C2C(C(=O)OC3CCCCC3)=C(C)NC3=C2C(=O)CC(c2ccc(Cl)cc2)C3)cc1 (stereo not drawn) | 0.238 | 0.614 |
| CCOc1ccc(-c2[nH]nc3c2C2(C(=O)Nc4ccc(C)c(Br)c42)C(C#N)=C(N)O3)cc1 (stereo not drawn) | 0.245 | 0.6 |
| Cc1cc(C(O)(C(F)(F)F)C(F)(F)F)cc(C)c1O | 0.249 | 0.618 |
| Cc1oc(-c2ccccc2)cc1C(=O)N1CCN(c2ccc([N+](=O)[O-])cc2)CC1 | 0.265 | 0.667 |
